Test results published in PubChem BioAssay.
Active and inactive are the calls of the source. The rule behind the calls is not given here.

assay: Brca1-Bard1 BiLC signal decrease – luminescence, single concentration, counter-screen for Mdm2/MdmX interaction inhibitor project, confirmation (AID 504668); conditions: Brca1/Bard1 bimolecular luciferase complementation counterscreen, at 8 µM, stronger effect = higher value

SMILES | inhibition
COc1ccc(OC)c2sc(NC(=O)CCS(=O)(=O)c3ccccc3)nc12 | 23.8% (active)
COc1ccc(C(=O)C(CN2CCOCC2)c2ccccc2)cc1 (stereo not given) | 27.4% (active)
CCCCN(Cc1ccco1)C(=O)c1cc2c(=O)[nH]c3ccc(C)cc3c2s1 | 23.8% (active)
CCOC(=O)c1nc(NNC(=O)c2ccc([N+](=O)[O-])cc2)sc1C | 27.4% (active)
CCOC(=O)C1=C(c2ccccc2)NC(=O)NC1c1ccc(O)c(Cl)c1 (stereo not given) | 30.5% (active)
COc1ccccc1OCC(=O)N/N=C/c1c(O)ccc2ccccc12 | 27.8% (active)
Cc1nnnn1/C(=C\c1ccccc1)C(=O)OCC(=O)Nc1cccc(S(=O)(=O)N(C)C)c1 | 34% (active)
CCCc1c(NC(=O)Nc2ccc(F)cc2)cnn1-c1ccccc1 | 29.3% (active)
Oc1ccccc1C1CC(c2cccs2)=NC(c2ccc(Cl)cc2)N1 (stereo not given) | 28.5% (active)
COc1ccc(Oc2ccc(/C=C/C(=O)c3cccc(OC)c3)cc2[N+](=O)[O-])cc1 | 26.2% (active)
CCOC(=O)c1c(-c2ccccc2)oc2ccc(OCC(O)CN(C)C)cc12 (stereo not given) | 32.5% (active)
O=C(CCl)Nc1cccc(S(=O)(=O)N2CCCCCC2)c1 | 24% (active)
Cn1nccc1C(=O)N/N=C/c1c(O)ccc2ccccc12 | 31.1% (active)
C=CCC(Nc1ccccc1)C12C=CC(O1)C(C(=O)OC)=C2C(=O)OC (stereo not given) | 31.4% (active)
C[C@@H](NC(=O)OC(C)(C)C)c1nnc(S(=O)(=O)Cc2ccccc2)o1 | 24.9% (active)
COc1ccc(NC(=O)c2cc3c(CO)cnc(C)c3oc2=Nc2cccc(F)c2)c(OC)c1 | 27.9% (active)
COc1ccccc1-n1c(-c2ccccc2)c[n+]2c1CCc1ccccc1-2 | 29% (active)
O=C(/C=C/c1c(F)cccc1Cl)c1ccc(O)cc1 | 32.3% (active)
CCc1ccc(C(O)(CC(C)C)C(CN2CCOCC2)c2ccccc2)cc1 (stereo not given) | 27.2% (active)
CCOC(=O)Cn1c(-c2nonc2NC(=O)c2ccccc2F)nc2ccccc21 | 34.7% (active)

SMILES | inhibition
Cc1cccc(/C=N/NC(=O)Cc2ccc(Cl)cc2)c1O | 29.9% (active)
CN(CC1CCCO1)S(=O)(=O)c1ccc(C(=O)Nc2nc(-c3ccccn3)cs2)cc1 (stereo not given) | 27.4% (active)
CC1(C)Cc2c(sc(NC(=O)c3ccc(C(=O)c4ccccc4)cc3)c2C(N)=O)C(C)(C)N1 | 34.2% (active)
COC(=O)[C@@]1(Cc2ccccc2)[C@H]2C(=O)N(Cc3ccccc3)C(=O)[C@H]2[C@H]2CN=C(SCc3ccccc3)N21 | 34.6% (active)
O=C1[C@H]2[C@@H](c3ccc(F)cc3)N3C(=O)N(c4ccc(Br)cc4)C(=O)[C@@]3(Cc3ccc(Cl)cc3)[C@H]2C(=O)N1C1CCCCC1 | 27.8% (active)
N#Cc1c2ccc(O)cc2n2ccccc12 | 35.2% (active)
CN(Cc1cnc2nc(N)nc(N)c2n1)c1ccc(C(=O)N[C@@H](CCC(=O)O)C(=O)O)cc1 | 29.8% (active)
CC(Oc1ccc(F)cc1)C(=O)Nc1nc(-c2ccccn2)cs1 (stereo not given) | 35.6% (active)
CCOc1ccccc1Nc1nnc(SC(C)C(=O)Nc2nc(-c3ccccc3)cs2)s1 (stereo not given) | 35.2% (active)
O=C(C#Cc1ccccc1)Nc1cccc(F)c1 | 30.5% (active)
Cc1ccc(-n2c(-c3ccccc3)c[n+]3c2CCc2ccccc2-3)c(C)c1 | 26.4% (active)
CCN1CCN(CCCNC(=O)c2ccc(/C=C3/Sc4ccccc4N(Cc4ccccc4F)C3=O)cc2)CC1 | 24.1% (active)
CCc1ccc(/C=C/C(=O)c2c(C)cc(C)[nH]c2=O)cc1 | 30.6% (active)
CN1C2CCC1/C(=C\c1ccccc1F)C(=O)/C2=C/c1ccccc1F | 35.1% (active)
CCN1/C(=C/C=C/c2oc3ccc4ccccc4c3[n+]2CC)Oc2ccc3ccccc3c21 | 28.6% (active)
CCOc1ccccc1CNC(=O)c1cc2oc3ccccc3c2n1C | 26.3% (active)
CC(=O)NC(c1cccc([N+](=O)[O-])c1)c1ccc2cccnc2c1O (stereo not given) | 23.7% (active)
CCOc1ccccc1CNC(=O)C1CCCN(c2nnc(C)c3c(C)n(-c4ccccc4)nc23)C1 (stereo not given) | 33.6% (active)
CC(NC(=O)CN(c1cccc(C(F)(F)F)c1)S(=O)(=O)c1ccc(Cl)c([N+](=O)[O-])c1)c1ccccc1 (stereo not given) | 35.1% (active)
CC(=O)NC(c1ccc(C)cc1)c1cc([N+](=O)[O-])c2cccnc2c1O (stereo not given) | 25% (active)
